PubChem BioAssay AID1851 (National Center for Advancing Translational Sciences (NCATS), 2009)
“And” between values parts separate entries of the source, which are not always exact repeats. Equal values may be shown once. About 5,100 (32%) of roughly 16,000 compounds were called active. Another 25% or so got no clear call; they are omitted. The list shows a part of the results. Values without a mark were called inactive. Calls follow the shape of the dose curve; as a rule, active = well fitted curve in the direction sought with a large enough effect; inconclusive = small, poorly fitted or top-dose-only effect, or effect the other way; inactive = no such curve, though single readings can be large or run the other way.

Each molecule was assayed against Cytochrome P450 3A4 (Homo sapiens) (UniProt P08684) (assay: Cytochrome panel assay with activity outcomes). Conditions: recombinant CYP, pro-luciferin dealkylation, luminescence, p450-cyp3a4; series mostly up to 57.1 µM; activity, negative = inhibition: at the top concentration.
% is scaled to controls: 0 for no effect and ±100 for the full control effect.

Chain of Cytochrome P450 3A4 (Homo sapiens) (P08684 whole entry, looked up): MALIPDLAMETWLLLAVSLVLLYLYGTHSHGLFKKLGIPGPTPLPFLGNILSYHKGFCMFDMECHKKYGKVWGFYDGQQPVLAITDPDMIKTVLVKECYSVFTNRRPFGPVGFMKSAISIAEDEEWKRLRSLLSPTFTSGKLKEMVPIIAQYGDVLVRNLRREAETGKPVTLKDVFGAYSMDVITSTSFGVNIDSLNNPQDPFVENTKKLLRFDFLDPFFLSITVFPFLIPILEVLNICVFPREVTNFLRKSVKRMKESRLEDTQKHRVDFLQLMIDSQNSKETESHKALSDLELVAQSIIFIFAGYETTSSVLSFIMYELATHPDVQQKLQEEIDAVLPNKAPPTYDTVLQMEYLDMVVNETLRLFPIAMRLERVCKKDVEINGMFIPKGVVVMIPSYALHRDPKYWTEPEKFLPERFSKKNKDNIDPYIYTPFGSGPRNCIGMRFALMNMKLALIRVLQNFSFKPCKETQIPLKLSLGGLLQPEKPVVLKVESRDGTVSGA

Row | Structure (SMILES) | AC50 | activity, negative = inhibition
1 | COC(=O)c1[nH]c2ccc(Br)cc2c1NC(=O)CN1CCN(C2CCCCC2)CC1 | 14.1 µM (active) | –
2 | C[C@@H](c1ccccc1)N1C(=O)[C@H]2[C@H]3[C@H](O)[C@H](O)C/C(=N/OC[C@@H](O)COCc4ccco4)[C@H]3CC[C@@H]2C1=O | 3.98 µM (active) | –
3 | COc1cc(NC(=S)Nc2ccc(S(=O)(=O)N3CCOCC3)cc2)cc(OC)c1OC | 15.8 µM (active) | –
4 | COc1ccc(O[C@H]2C=C[C@@H](c3ccccc3)O[C@H]2CO/N=C2/[C@H]3O[C@@H]3[C@@H](O)[C@H]3[C@H]2CCn2c(=O)n(-c4ccccc4)c(=O)n23)cc1 | 3.16 µM (active) | –
5 | CCc1ccc(N2CC(C(=O)N/N=C/c3cccc([N+](=O)[O-])c3)CC2=O)cc1 (stereo unspecified) | – | -50%
6 | O=S(=O)(NC1CCN(Cc2ccccc2)CC1)c1cccc2cccnc12 | 15.8 µM (active) | –
7 | CC(C)(N)C(=O)N[C@@H]1C(=O)N2[C@@H]1SC(C)(C)[C@H]2C(=O)O | – | -5.57% [at 11.4 µM]
8 | COc1ccc(C)cc1NC(=O)CSc1nnc(-c2ccc(OC)c(OC)c2)n1N | 7.94 µM (active) | –
9 | O=C(O)c1cc(=O)[nH]c(SCc2ccccc2)n1 | – | 0.661% [at 11.4 µM]
10 | CC1CN(C2CCN(C(=O)c3cccc(Cl)c3)CC2)CC(C)O1 (stereo unspecified) | – | 20.4%
11 | COc1ccc(C(=O)N2CCC3(CC2)CN(C(=O)NC(C)C)C3)cc1 | – | -12.2%
12 | O=C(COC(=O)c1cnccn1)NCc1ccccc1 | – | -20.5% [at 11.4 µM]
13 | CCOc1ccc(Cl)cc1CNCCNCCO | – | 9.89%
14 | NC(=O)c1nn(-c2ccccc2)c(=O)cc1O | – | 19%
15 | Cc1cccc(NC(=S)NNC(=O)CC(C)O)c1C (stereo unspecified) | – | -9.46%
16 | FC(F)(F)c1nc(-c2ccncc2)ncc1-c1nnnn1-c1ccccc1 | 5.62 µM (active) | –
17 | COCCn1c(=O)c(-c2ccc(Cl)cc2)nc2cnc(OC)nc21 | 7.94 µM (active) | –
18 | O=C1C[C@@H](O)[C@@H](O)[C@H]2[C@@H]3C(=O)N(C[C@@H]4CCCO4)C(=O)[C@@H]3CC[C@H]12 | – | 9.5% [at 11.4 µM] and -5.79% [at 11.4 µM]
19 | CCOC(=O)Nc1ccc2c(c1)OCO2 | 14.1 µM (active) | –
20 | CC(=O)c1cccc(NC(=O)c2csc(-n3nc(C)cc3C(F)(F)F)n2)c1 | 10 µM (active) | –
21 | CC(CC(=O)O)(CC(=O)O)c1ccccc1 | – | 0.682% [at 11.4 µM]
22 | COC(=O)C1=C(C)N=C2SC(C)C(=O)N2C1/C=C/c1ccccc1 (stereo unspecified) | 12.6 µM (active) | –
23 | CC(=O)Nc1cccc(C(=O)OCc2ccc(C(=O)Oc3ccc(Cl)cc3)cc2)c1 | – | -19.7%
24 | CCCCC1=NN2C(=N)CC(=O)N=C2S1 | – | -20.3%
25 | COc1ccccc1CN1CCCC2(CCNCC2)C1 | – | -16.5%
26 | O=C(Nc1cc(Sc2ccccn2)cc([N+](=O)[O-])c1)c1ccc(Cl)cc1 | 7.94 µM (active) | –

Row | Structure (SMILES) | AC50 | activity, negative = inhibition
27 | CC(=O)Nc1ccc([N+](=O)[O-])cn1 | – | 3.23%
28 | c1c[nH]c(CN2CCN(Cc3ncc[nH]3)CC2)n1 | – | -22.2% [at 11.4 µM]
29 | CCOC(=O)c1c(NC(=O)/C=C/c2ccc3c(c2)OCO3)sc(C)c1CC | 5.01 µM (active) | –
30 | Cc1cc(NC(=O)c2ccc(S(=O)(=O)Nc3ccccc3)cc2)no1 | – | 2.51% [at 2.29 µM]
31 | COC(=O)/C=C/CSC1=N/C(=C/c2ccc(-n3cncn3)cc2)C(=O)N1 | 2 µM (active) | –
32 | O=C1C=C(Nc2nc(C(=O)O)cc(=O)[nH]2)c2ccccc2C1=O | – | -12.4% [at 11.4 µM]
33 | CCOc1ccccc1NC(=O)CN1CCC(NC(=O)c2ccccc2)CC1 | – | 13.9%
34 | O=C(O)[C@H]([C@H]1NCCS1)N1Cc2ccccc2C1 | – | -4.44% [at 11.4 µM]
35 | Cc1nc2cnc(N(C)C)nc2n(Cc2ccc(F)cc2)c1=O | 0.0251 µM (active) | –
36 | O=C(CN(Cc1ccco1)C(=O)c1ccccc1)Nc1ccc(Cl)c(Cl)c1 | 17.8 µM (active) | –
37 | Cc1ccnn2cc3c(=O)n(C)c(=O)n(C)c3c12 | – | -5.05%
38 | CCOc1ccc(NC(=S)N(Cc2ccc(N(C)C)cc2)Cc2ccco2)cc1 | 7.08 µM (active) | –
39 | CC(=O)Nc1cccc(C(=O)OC(C(=O)c2ccc(C)c(C)c2)c2ccccc2)c1 (stereo unspecified) | – | 8% [at 2.29 µM]
40 | O=P(O)(CCP(=O)(O)c1ccccc1)c1ccccc1 | – | -3.78% [at 11.4 µM]
41 | COc1ccc(CCN2C(=O)C(Oc3ccccc3C)C2c2ccc3c(c2)OCO3)cc1OC (stereo unspecified) | 0.501 µM (active) | –
42 | CO[C@@H]1COC(=O)CCC[C@@H](C)[C@H](OC)COC(=O)CCC[C@H]1C | – | -19.8% [at 11.4 µM]
43 | Cc1cc(Cc2c(C)c(C)c(Cc3cc(C)cc(C(C)(C)C)c3O)c(C)c2C)c(O)c(C(C)(C)C)c1 | – | 0.196% [at 11.4 µM]
44 | Cc1c(-n2cc(C(=O)c3cc(Cl)ccc3O)cc(C#N)c2=O)c(=O)n(-c2ccccc2)n1C | – | -17.2%
45 | COc1ccc2[nH]cc(CCNc3ncncc3-c3cccnc3)c2c1 | 0.794 µM (active) | –
46 | C=CCSc1nn2c(=O)c3ccccc3nc2s1 | 20 µM (active) | –
47 | CCC(=O)NNC(=O)CCC(=O)Nc1ccccc1 | – | 0.807%
48 | Cc1ccccc1C(=O)c1cccn1CC(=O)NCc1ccco1 | 22.4 µM (active) | –
49 | CNS(=O)(=O)c1ccccc1C(=N)c1ccccc1 | – | -6.85% [at 11.4 µM]
50 | CC(=O)N1CC2(CC2)CC1c1ccccc1 (stereo unspecified) | – | -21.7%
51 | Cc1nn(C)c(C(=O)NNC(=S)Nc2ccc(Cl)cc2)c1[N+](=O)[O-] | – | -8.67% [at 2.29 µM]
52 | CCOc1ccc(OCc2ccc(C(=O)NCc3cccnc3)o2)cc1 | 2.82 µM (active) | –

Row | Structure (SMILES) | AC50 | activity, negative = inhibition
53 | COC(=O)[C@@H]1CC[C@H](C)[C@@H](c2ccc(C)cc2)N1C(=O)c1ccc(/C=N\O[C@@H]2O[C@H](COC(C)=O)[C@H](OC(C)=O)[C@H](OC(C)=O)[C@H]2OC(C)=O)cc1 | – | -14.4% [at 11.4 µM]
54 | CCCCN(Cc1ccccc1)C(=O)c1cnc2n(c1=O)CCS2 | – | -24.7%
55 | Fc1ccc(CN(C2=NCCN2)c2c(Cl)cccc2Cl)cc1 | – | -26.2%
56 | O=C(Cc1csc(Nc2nc(=S)[nH]c3ccccc23)n1)NCc1cccc(Cl)c1 | 1.78 µM (active) | –
57 | CN(Cc1ccco1)c1ncncc1-c1ccccc1C(F)(F)F | 1.26 µM (active) | –
58 | Cc1cnn(CCC(=O)NNC(=S)Nc2cccc(Cl)c2)c1 | 12.6 µM (active) | –
59 | CCCn1nc(Oc2nc(NCC)nc(NCC)n2)ccc1=O | inactive | –
60 | c1ccc(NCCSc2nc3ccccc3s2)cc1 | – | -25.9% [at 11.4 µM]
61 | Cc1cccc(C(=O)NN(C)c2nc(-c3ccccc3)nnc2C(F)(F)F)c1 | – | -22.4%
62 | COCCCNC(=O)C(=O)N/N=C/c1ccc(OCC(=O)Nc2cccc(Cl)c2C)c(OC)c1 | – | 7.9% [at 2.29 µM]
63 | CCCNC(=O)OC[C@H]1O[C@@H](CCO/N=C2/[C@H]3O[C@@H]3[C@@H](O)[C@H]3[C@H]2CCn2c(=O)n(-c4ccccc4)c(=O)n23)C=C[C@@H]1Oc1ccc(OC)cc1 | 3.16 µM (active) | –
64 | O=c1c(-c2ccc(F)cc2)nc2cncnc2n1C1CC1 | – | -29.9%
65 | COc1ccc(C(=O)N2CCC3(CCCN(C(=O)Nc4cccc(F)c4)C3)CC2)cc1 | 12.6 µM (active) | –
66 | COc1ccccc1NC(=O)c1nn(-c2cccc(C(F)(F)F)c2)ccc1=O | 20 µM (active) | –
67 | COC(=O)C1=C(C)NC(=O)NC1c1ccsc1 (stereo unspecified) | – | -11.7%
68 | O=C(c1cnccn1)N1CCC[C@@]2(CCN(Cc3nccs3)C2)C1 | 15.8 µM (active) | –
69 | Cn1c(=O)c2c(n(Cc3ccccc3)c1=O)NC(=O)C2CC(=O)NCc1cccc(Cl)c1 (stereo unspecified) | 6.31 µM (active) | –
70 | O=C(O)c1[nH]c2c([N+](=O)[O-])cc([N+](=O)[O-])cc2c1C(=O)O | – | 3.73% [at 11.4 µM]
71 | CCCC(=O)n1nc(-c2cccnc2)nc1N | – | 0.62% [at 2.29 µM]
72 | COc1ccccc1CCn1c(=O)c(-c2ccc(Cl)cc2)nc2cncnc21 | 3.98 µM (active) | –
73 | C#CCCCO/N=C1/C[C@@H](O)[C@@H](O)[C@@H]2[C@@H]3C(=O)N([C@@H](C)c4ccccc4)C(=O)[C@H]3CC[C@H]12 | 3.98 µM (active) | –
74 | Cc1cc2ccccc2c(=O)n1CC(=O)NCC(=O)N1CCCC1 | – | -2.71%
75 | CCCCNC(=O)Cc1coc2ccc3ccccc3c12 | 4.47 µM (active) | –
76 | COc1ccccc1-c1nccc(NC2CCNCC2)n1 | – | -8.5%
77 | CC(C)CO/N=C1/C[C@@H](O)[C@@H](O)[C@@H]2[C@H]3C(=O)N(c4ccc(F)cc4F)C(=O)[C@@H]3CC[C@H]12 | – | -8.15% [at 11.4 µM]
78 | CC(=O)Nc1sc2c(c1C(N)=O)CCCC2 | – | -27.9%

Row | Structure (SMILES) | AC50 | activity, negative = inhibition
79 | O=C(NC(Cc1ccccc1)C(=O)O)/C(=C\c1ccco1)NC(=O)c1ccc(Br)cc1 (stereo unspecified) | – | 17%
80 | C#CCCCO/N=C1/C[C@@H](O)[C@@H](O)[C@@H]2[C@@H]3C(=O)N(Cc4ccccc4)C(=O)[C@H]3CC[C@H]12 | 3.98 µM (active) | –
81 | CCCc1cc(=O)oc2cc(OCc3nn[nH]n3)ccc12 | – | -17.2% [at 2.29 µM]
82 | Cc1cnc(CNc2ncncc2-c2c(C)noc2C)cn1 | 12.6 µM (active) | –
83 | Cc1nc2cnc(N(C)C)nc2n(C2CC2)c1=O | – | 2.85%
84 | CC(=O)[C@H](C(=N)C#N)C(=O)Nc1ccccc1 | – | 3.78% [at 11.4 µM]
85 | COc1ccccc1CNc1ncnc2ccc(-c3cccc(C#N)c3)cc12 | 7.94 µM (active) | –
86 | O=C(O)/C=C/C(=O)Nc1ccccc1-c1ccccc1 | – | 19%
87 | CN(C)CN1C(=O)S/C(=C2/C(=O)N(CN(C)C)c3ccccc32)C1=O | – | 4.92% [at 11.4 µM]
88 | COc1ncc2nc(-c3ccc(Cl)cc3)c(=O)n(C[C@H]3CCCO3)c2n1 | 10 µM (active) | –
89 | COCCn1nc2cc(C(=O)NCC34CC5CC(CC(C5)C3)C4)ccc2c1OC | – | -1.55% [at 2.29 µM]
90 | O=C(NCCc1c[nH]c2ccccc12)[C@H]1C[C@@H]1[C@H](NP(=O)(c1ccccc1)c1ccccc1)c1ccccc1 | 1.58 µM (active) | –
91 | Nc1nc(N)c(CCCCc2ccccc2)c(N)n1 | – | 5.2% [at 11.4 µM]
92 | Cc1ccc(C)c(NC(=O)C2(C)CC3c4ccccc4C2c2ccccc23)c1 (stereo unspecified) | 2.24 µM (active) | –
93 | CC(C)(C)c1[nH]nc2c1C(c1ccc(OC(=O)c3ccco3)cc1)C(C#N)=C(N)O2 (stereo unspecified) | 2.24 µM (active) | –
94 | Clc1cccc(Nc2ncnc3ccc(Br)cc23)c1 | 14.1 µM (active) | –
95 | O[C@H](CCCN1CCN(c2ncc(F)cn2)CC1)c1ccc(F)cc1 | – | -19.9%
96 | Cc1cccc(CNc2ncncc2-c2cccc(C#N)c2)c1 | 0.2 µM (active) | –
97 | O=C(CCn1nc(-c2ccc(Cl)cc2)ccc1=O)NCc1ccccn1 | 10 µM (active) | –
98 | O=c1oc2ccccc2cc1-c1csc(NN=C2CCCCC2)n1 | 3.98 µM (active) | –
99 | CSc1nc(C)c2c(n1)N(c1ccc(C(F)(F)F)cc1)CC2 | – | -9.83%
100 | CCOc1cc(/C=C2/SC(=O)N(CC(=O)N3CCc4ccccc4C3)C2=O)ccc1OCC(=O)O | – | -11.9%
101 | C=C1CCO[C@@]2([C@H](O)[C@@](C)(O)CO)NC(=O)[C@]1(O)NC2=O | – | -2.69% [at 11.4 µM]
